Source: PubChem (National Center for Advancing Translational Sciences (NCATS))
S2 tox: viability counter-screen for ATXN expression inhibitors | S2 cells (HEK-293 line with an ATXN2-luciferase reporter) viability, CellTiter-Fluor protease fluorescence, 24 h | actives 0.49% (n = 400,000) | AID 651635 | Potency, µM (top dose mostly 56.7 µM), actives largely listed as cytotoxic; note: nearly all actives have a fitted effect of over 40% in size
Nrf2 block: inhibitors of Nrf2 signaling | A549 ARE-Fluc reporter, luciferase luminescence, 18-24 h | Potency, µM (doses to about 46 µM), hits mostly inhibitors | actives 2.1% (n = 360,000) | AID 504444; note: nearly all actives have a fitted effect of over 60% in size
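Nrf2 function is reported as luminescence of an ARE-controlled luciferase in A549 cells. Compounds were tested at several concentrations, and a CellTiter-Fluor read on the same wells flagged cytotoxicity.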
ATXN2 expr inh: reduces ATXN2 reporter expression in HEK-293 cells; HEK-293 ATXN2-luciferase reporter, luminescence, 24 h; Potency, µM (series often up to 57 µM), usual class: inhibitors; actives 0.72% (n = 360,000); AID 1745845; note: nearly all actives have a fitted effect of over 55% in size
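qHTS (up to 57 uM final) was run with 24 h compound exposure of reporter cells at 37 °C. Each well was multiplexed: SteadyGlo luminescence measured ATXN2-luciferase expression after a fluorogenic Gly-Phe-AFC viability readout (25 uM final).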
Nrf2 ARE act: activators of Nrf2 (ARE) signaling. AREc32 ARE-luciferase reporter (MCF7-derived line), luminescence, 24 h. Potency, µM (titrated, usually from 46.1 µM), usual class: activators. actives 0.31% (n = 410,000). AID 624171; note: nearly all actives have a fitted effect of over 65% in size
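ARE-driven firefly luciferase activity in AREc32 cells measured after a 24 hr compound exposure at 37 deg C, using Steady-Glo reagent and a 30 min room-temperature hold.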
A549 viability: counter-screen for Nrf2 inhibitors: cytotoxicity in A549 cells | actives 0.16% (n = 390,000) | Potency, µM (top dose mostly 46 µM), actives largely listed as inhibitors | A549 ARE-Fluc cells, CellTiter-Fluor viability, 18-24 h
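A549 ARE_Fluc cells in 5% FBS OPTI-MEM were exposed to compounds in concentration-response for 18-24 h at 37 deg C. Viability was read by CellTiter-Fluor fluorescence (Ex 405/Em 525) after 30 min, before the luciferase read.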
Of the large screens only hits and unclear results are named; the others gave an inactive call. A selection: hits, their analogues and other compounds. The true share with any hit is near 2.9%. Calls come from the whole dose curve; as a rule, active = well fitted curve in the direction sought with a large enough effect; inconclusive = small, poorly fitted or top-dose-only effect, or another doubt; inactive = no such curve, though single readings can be large; an effect the other way counts as inactive or inconclusive.

CCCC(=O)NC(=S)NNC(=O)c1ccc([N+](=O)[O-])cc1	Nrf2 block inconclusive
COc1ccc(Oc2coc3cc(O)ccc3c2=O)cc1	Nrf2 block inconclusive
CN1CCN(C(=O)c2cnn(-c3ccccc3)c2NC(=O)c2ccccc2Cl)CC1	none
CCS(=O)(=O)CCSc1nc2ccccc2s1	none
Cc1ccc(Cn2ncc3c(N4CCN(c5ccccc5C)CC4)ncnc32)cc1	S2 tox inconclusive, Nrf2 block 21µM, A549 viability inconclusive
Cc1csc2c(N3CCN(S(=O)(=O)c4ccc(Cl)cc4)CC3)ncnc12	Nrf2 block inconclusive
CCCc1cc(=O)oc2cc(OC(=O)CN3C(=O)NC4(CCCC4)C3=O)ccc12	none
O[C@H]1C[C@H](c2ccc(Cl)cc2)N(Cc2cccs2)C[C@@H]1n1cc(-c2ccc(F)cc2)nn1	ATXN2 expr inh 31.6µM (no result: S2 tox, Nrf2 block, A549 viability)
CCCCCC(=O)N1C[C@@H](n2cc(-c3ccc(F)cc3)nn2)[C@H](O)C[C@@H]1c1ccc(C)cc1	S2 tox 15.8µM, ATXN2 expr inh inconclusive (no result: Nrf2 block, A549 viability)
CC1CCC2(CC1)NC(=O)N(CC(=O)Nc1cccc(S(=O)(=O)N3CCCC3)c1)C2=O (stereo unspecified)	Nrf2 block 5.2µM (no result: ATXN2 expr inh)
CCOCc1c(C(=O)OCC(=O)NCc2ccc(F)cc2)oc2ccccc12	none
COCCCNc1nc2ccccc2nc1NS(=O)(=O)c1cc(Cl)ccc1Cl	Nrf2 block 21µM (no result: S2 tox, ATXN2 expr inh)
CCc1ccc(S(=O)(=O)N2CCN(c3ncccn3)CC2)cc1	none
COc1ccc(OCC(=O)Nc2c3c(nn2C(C)(C)C)CSC3)cc1	Nrf2 block 11.6µM
Cc1nc(-c2ccccc2)[nH]c(=O)c1Oc1ccc(Cl)cc1Cl	Nrf2 block 20.6µM (no result: ATXN2 expr inh)
O=C(Nc1cccc(S(=O)(=O)c2cccc(NC(=O)C3CC3)c2)c1)C1CC1	Nrf2 block 8.2µM
COC(=O)C1=C(C)N(CCCC(=O)O)C(=O)NC1c1ccccc1OS(=O)(=O)c1ccccc1[N+](=O)[O-] (stereo unspecified)	none
COc1ccc(/C=C/C(=O)c2ccc3c4c(cccc24)CC3)cc1OC	Nrf2 block 18µM, ATXN2 expr inh 16µM
CCOc1ccc(/C=C/C(=O)Nc2ccc3[nH]c(=O)[nH]c3c2)cc1	none
Cc1cc(C)n2nc(C(=O)N(C)c3c(N)n(Cc4ccccc4)c(=O)[nH]c3=O)nc2n1	none
CC(C)CN(CC(C)C)C(=O)CCCC(=O)N(CC(C)C)CC(C)C	none
COc1ccc([N+](=O)[O-])cc1NC(=O)C(C)OC(=O)/C=C/c1ccco1 (stereo unspecified)	Nrf2 ARE act 13µM
COCCn1c(CN2CCN(C)CC2)nc2c1c(=O)n(C)c(=O)n2C	none
COC(=O)c1c(N)sc(Cc2ccccc2)c1C	none
O=S(=O)(NCc1cccs1)c1ccc(Br)cc1	none
Cc1ccc(-c2nnc(Nc3ccccc3)c3ccccc23)cc1S(=O)(=O)N1CCOCC1	S2 tox inconclusive
Cc1ccc(NC(=O)C2=C(c3ccccc3)S(=O)(=O)CCS2(=O)=O)cc1	S2 tox 11µM, Nrf2 block 21µM, ATXN2 expr inh inconclusive, A549 viability inconclusive
Cc1cc(C)c2c(N)c(C(=O)c3ccc(Br)cc3)oc2n1	Nrf2 ARE act 1.8µM
N#Cc1c(NC(=O)CSc2nc(N)cc(=O)[nH]2)sc2c1CCCC2	Nrf2 block 15µM
CC(C)Oc1ccc(CNS(=O)(=O)c2csc(C(N)=O)c2)cc1	S2 tox inconclusive, Nrf2 block 15µM
CC(C)CN(CC(C)C)C1=N/C(=C\c2ccco2)C(=O)N1c1ccccc1	Nrf2 block inconclusive, A549 viability inconclusive
CCCCCCN1C[C@H](n2cc(-c3ccc(F)cc3)nn2)[C@@H](O)C[C@@H]1c1ccc(Cl)cc1	ATXN2 expr inh 31.6µM (no result: S2 tox, Nrf2 block, A549 viability)
c1ccc(Cc2nc3ccccc3n2Cc2ccccc2)cc1	none
Cc1cc(Cl)ccc1OCC(=O)NCC(c1cccs1)N1CCOCC1 (stereo unspecified)	Nrf2 block 18.4µM
COc1ccc(NCC(=O)N2CCCC2)cc1Cl	none
Cc1ccc(N2CC(C(=O)Nc3nccs3)CC2=O)cc1Cl (stereo unspecified)	Nrf2 block inconclusive, ATXN2 expr inh 6.3µM, A549 viability 16µM
CC(OC(=O)/C=C/c1cccs1)C(=O)NC1CCCCC1C (stereo unspecified)	none
CC(=O)Nc1ccc(SC[C@H](Cc2ccccc2)N2CC[C@@H](C(C)(C)C)CCC2=O)cc1	S2 tox 32µM, Nrf2 block inconclusive, ATXN2 expr inh inconclusive
COc1ccc(Cl)cc1NC(=O)CN(C)C(=O)CCC(=O)c1cc(C)sc1C	Nrf2 block 8.2µM, A549 viability 16.4µM
COc1ccc(CCNC(=S)N2CCC(C(=O)c3ccc(F)cc3)CC2)cc1OC	Nrf2 block 16µM (no result: ATXN2 expr inh)
COc1cccc(-c2noc(-c3cc4ccccc4oc3=O)n2)c1OC	Nrf2 block inconclusive, Nrf2 ARE act 11.2µM (no result: S2 tox, ATXN2 expr inh)
C[C@@]12C=CC(=O)C=C1CC[C@@H]1[C@@H]2[C@H](O)C[C@]2(C)[C@@H]1CC[C@]2(O)C(=O)CO	none (no result: Nrf2 block, ATXN2 expr inh, Nrf2 ARE act, A549 viability)
Nc1nc(-c2ccco2)nn1C(=O)c1ccc(F)cc1	Nrf2 block 18.4µM
O=C(CCl)N(C1CCCC1)C1CCS(=O)(=O)C1 (stereo unspecified)	S2 tox inconclusive, Nrf2 block 20.6µM, ATXN2 expr inh inconclusive
O=C(COC(=O)c1cccnc1Nc1cccc(C(F)(F)F)c1)NCCN1C(=O)CSC1=O	none
CC1=CC(C)(C)Nc2ccc(OC(=O)CN3C(=O)c4cccc5cccc(c45)C3=O)cc21	Nrf2 block inconclusive, ATXN2 expr inh inconclusive, Nrf2 ARE act inconclusive
Cc1nnc(SCC(=O)N2CC(=O)Nc3ccccc32)s1	none
O=C(NCCN1CCNC1=O)c1ccc2sc([C@H]3C[C@H](O)[C@@H](CO)O3)nc2c1	none (no result: Nrf2 block, A549 viability)
CC(=O)c1cccc(NC(=O)Cn2cc(C(=O)c3cccc(Cl)c3)c(=O)c3ccc(C)nc32)c1	none
Cc1ccc(CS(=O)Cc2ccc(C(=O)NCCCc3ccccc3)o2)cc1 (stereo unspecified)	none (no result: Nrf2 block, ATXN2 expr inh, A549 viability)
Cc1ccc(NS(=O)(=O)c2csc(C(N)=O)c2)cc1C	Nrf2 block 16µM
COc1cc(OC)cc(-c2cc3nc(C)c(CCC(=O)NCc4ccc(Cl)cc4)c(C)n3n2)c1	S2 tox inconclusive, Nrf2 block 10.3µM, ATXN2 expr inh inconclusive
CCN(CC)CCNc1ncnc2c1sc1nc(N3CCOCC3)c3c(c12)CC(C)(C)SC3	none (no result: S2 tox, ATXN2 expr inh)
COc1ccc(C(=O)C2CCN(C(=S)NCCc3ccc(OC)c(OC)c3)CC2)cc1	S2 tox inconclusive, Nrf2 block 16µM, ATXN2 expr inh inconclusive
CCOc1ccc(CCNC(=O)C2=C(C)C(=O)OC23CCCCC3)cc1OCC	none
O=C(Nc1ccccc1F)c1cc(Cl)sc1Cl	Nrf2 block inconclusive, Nrf2 ARE act inconclusive
Cc1ccc(-c2csc3ncnc(Sc4nnc(CN5CCCCCC5=O)o4)c23)cc1	Nrf2 block 14.6µM, ATXN2 expr inh 28.2µM, Nrf2 ARE act inconclusive, A549 viability inconclusive (no result: S2 tox)
CNC(=S)NN=C(C)CCCC(C)=NNC(=S)NC	S2 tox inconclusive, ATXN2 expr inh 11µM
